# Sfp inh – qHTS Assay for Inhibitors of Bacillus subtilis Sfp phosphopantetheinyl transferase (PPTase) | 4'-phosphopantetheinyl transferase ffp (Bacillus subtilis), Q9F4F7 | Biochemical Sfp PPTase activity, qHTS | Potency, µM, for the others: largest response in the series, negative = inhibition, most hits filed as inhibitors | 3.5% of 310,000 active | AID 1490, 2009;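 note: the enzyme is Sfp with the accession as filed and its product quenches rhodamine fluorescence; 0% = enzyme reaction without inhibitor and -100% = no enzyme wells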
#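 With Hepes-Na pH 7.6 buffer containing 10 mM MgCl2, Sfp (15 nM) modified BHQ-2-YbbR (12.5 uM) using rhodamine-CoA (5 uM). Two reads 30 minutes apart at 525/598 nm yielded each well's rate.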
# BAZ2B inh – qHTS Assay for Inhibitors of BAZ2B | AlphaScreen BAZ2B-H3K14Ac peptide displacement | Potency, µM (series often up to 114 µM), without a hit: at the top dose activity change, negative = inhibition, hits mostly inhibitors | 4.4% of 360,000 active; note: % is set by controls: 0 for no effect and ±100 for the full control effect; nearly all actives have a fitted effect of over 60% in size
#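 Complex of BAZ2B and biotin-H3K14Ac (50 nM apiece) forms over 30 min at RT, then faces library compounds up to 110 uM for another 30 min; AlphaScreen beads added, 20 min dark incubation, luminescence read.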
# HP1b binding inh – HTS for Inhibitors of HP1-beta Chromodomain Interactions with Methylated Histone Tails; Potency, µM (titrated, usually from 114 µM), for inactives: at the highest dose activity change, negative = inhibition, usual class: inhibitors; Chromobox protein homolog 1 (Homo sapiens), P83916; AlphaScreen HP1-beta / biotin-H3K9me3 peptide binding; 0.56% of 390,000 active; note: nearly all actives have a fitted effect of over 70% in size
# Target sequence (P83916 whole entry, looked up): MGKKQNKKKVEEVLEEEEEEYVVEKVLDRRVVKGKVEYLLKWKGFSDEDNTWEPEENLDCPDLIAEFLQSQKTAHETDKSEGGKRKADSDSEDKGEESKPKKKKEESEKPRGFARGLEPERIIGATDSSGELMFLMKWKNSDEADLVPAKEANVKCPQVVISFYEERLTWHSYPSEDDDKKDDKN
#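 AlphaScreen: HP1-beta (50 nM) preformed 30 min with biotin-H3(1-18)K9me3 peptide (50 nM) in PBS pH 7.4, 0.01% Tween-20. Compound added for 30 min at RT, then streptavidin donor/nickel chelate acceptor beads (10 ug/mL) for 30 min.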
# JMJD2A Tudor – qHTS Assay for Inhibitors of JMJD2A-Tudor Domain; 4.4% of 390,000 active; AlphaScreen JMJD2A-Tudor / H3K4me3 peptide binding; Lysine-specific demethylase 4A (Homo sapiens), O75164; Potency, µM (highest dose often 114 µM), for inactives: at the highest dose activity change, negative = inhibition, most hits filed as inhibitors; note: % is set by controls: 0 for no effect and ±100 for the full control effect; nearly all actives have a fitted effect of over 50% in size
# G9a block – qHTS Assay for Inhibitors of Histone Lysine Methyltransferase G9a; Potency, µM (highest dose often 102 µM), for inactives: top-dose activity, negative = inhibition, most hits filed as inhibitors; AID 504332, 2011; G9a H3K9 monomethylation, AlphaScreen, 2 h; Histone-lysine N-methyltransferase EHMT2 (Homo sapiens), Q96KQ7; 8.8% of 350,000 active; note: % is set by controls: 0 for no effect and ±100 for the full control effect; nearly all actives have a fitted effect of over 75% in size
# Target sequence (Q96KQ7 913-1193 limits assumed): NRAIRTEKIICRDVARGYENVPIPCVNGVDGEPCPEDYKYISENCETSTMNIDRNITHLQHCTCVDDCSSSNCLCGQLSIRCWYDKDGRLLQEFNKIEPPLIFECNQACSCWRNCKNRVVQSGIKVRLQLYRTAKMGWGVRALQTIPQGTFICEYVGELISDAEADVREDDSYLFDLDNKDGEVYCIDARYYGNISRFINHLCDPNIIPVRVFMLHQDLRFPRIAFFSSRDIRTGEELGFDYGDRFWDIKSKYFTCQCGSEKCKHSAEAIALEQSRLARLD
#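 Compounds were preincubated with 20 nM G9a for 15 min, after which biotinylated H3K9 peptide (500 nM) and SAM (20 uM) started a 2 h room-temperature reaction. Monomethylated product was quantified by antibody-based AlphaScreen chemiluminescence.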
# * hit, by the source's call; u = inconclusive; x = no result given; [ ] = dose if it differs, or a comment. Hits are enriched below; roughly 12% of the tested compounds scored in any of these assays. Calls come from the whole dose curve; as a rule, active = well fitted curve in the direction sought with a large enough effect; inconclusive = small, poorly fitted or top-dose-only effect, or another doubt; inactive = no such curve, though single readings can be large; an effect the other way counts as inactive or inconclusive. Potency is the fitted concentration of half-maximal effect.
SMILES,Sfp inh,BAZ2B inh,HP1b binding inh,JMJD2A Tudor,G9a block
CCOc1ccc(NC(=O)CN(C)C(=O)c2ccc(N3CCCCCC3)c([N+](=O)[O-])c2)cc1OCC,x,u,-37.2%,50.1µM*,12.8%[2.33 µM]
NNC(=O)C(C(=O)OCc1ccccc1)c1ccccc1 (configuration not stated),x,x,x,-20.5%,x
CCOc1cc(CNCC(O)c2ccccc2)cc(Cl)c1OC (configuration not stated),10.5%,-11.6%,40.4%,-8.4%,x
CCN(CCO)Cc1cc(=O)oc2c(C)c(C)ccc12,-9.5%,4.6%,-1.2%,-14.9%,50.1µM*
O=C(CN1CCN(C2CCCCC2)CC1)c1ccc2cc[nH]c2c1,4.1%,-25.6%,21.5%,-34.7%,28.2µM*
CCCCc1ccc(NC(=O)CSc2nc3ccccc3nc2N2CCOCC2)cc1,x,14.0%,57.9%,6.2%,6.1%[59 µM]
CC(C)OC(=O)c1cccnc1SCC(=O)Nc1ccc(C(F)(F)F)cc1Cl,x,9.1%,27.1%,-11.3%,9.2%[59 µM]
CCN(CC(=O)NCc1cccs1)C(=O)c1ccc(-c2cccc(C(F)(F)F)c2)o1,x,u,2.1%,-8.9%,u
O=C(CNc1cccc(C(F)(F)F)c1)Nc1cccc(S(=O)(=O)N2CCCC2)c1,x,2.8%,36.0%,-14.7%,11.5%[12.7 µM]
COc1cc(/C=N/n2c(-c3cc(C)[nH]n3)n[nH]c2=S)cc(OC)c1O,28.2µM*,u,u,3.55µM*,5.01µM*
CCOc1ccc(CN2CCc3nc(N4CCN(c5ncccn5)CC4)ncc3C2)cc1OC,x,-34.2%,2.6%,u,5.8%[12.7 µM]
CCOC(=O)c1c(C)[nH]c(N=Nc2ccc(OC)cc2)c1C,50.1µM*,39.8µM*,u,56.2µM*,28.2µM*
CC(=O)c1ccc(NC(=O)c2sc3nc(N4CCOCC4)c4c(c3c2N)CCCC4)cc1,u,-27.6%,29.7%,4.7%,25.1µM*
Cc1cccc(C2=NOC(=O)/C2=C\c2ccccc2F)c1,x,-0.9%,24.2%,5.4%,-73.6%[12.7 µM]
Cn1c(N)c(C(=O)Nc2ccccc2F)sc1=S,-19.8%,-32.5%,u,-33.2%,50.1µM*
Cc1cccc(N2CCN(CC(=O)NCC3CCCCC3)CC2)c1C,-24.5%,50.1µM*,u,5.01µM*,28.2µM*
CCOC(=O)c1cnc(SC2CC(=O)N(c3ccccc3)C2=O)nc1N (configuration not stated),5.7%,5.0%,45.6%,2.9%,u
COc1ccc(NC(=O)CN(C)C(=O)CCCc2c[nH]c3ccccc23)cc1,x,u,-5.4%,u,44.7µM*
Cc1nn(-c2ccccc2)c(N)c1Sc1ccc([N+](=O)[O-])cc1,u,-12.5%,u,u,10µM*
COc1ccc(/C(O)=C/C(=O)C(=O)NNC(=O)c2ccccc2)cc1,-1.0%,u,34.1%,-19.0%,15.4%
CC(=O)c1ccccc1OCCOCCOCCOc1ccccc1C(C)=O,29.7%,-14.0%,21.1%,-0.8%,x
CC(C)C(=O)N(c1ccc2oc(=O)sc2c1)S(=O)(=O)c1cccs1,u,-36.2%,26.7%,-25.7%,35.5µM*
O=C(Nc1ccc(Nc2ccncc2)cc1)c1ccc(Nc2ccnc3ccc([N+](=O)[O-])cc23)cc1[N+](=O)[O-],u,-17.8%,-37.2%,u,50.1µM*
Cc1ccc(NC(=S)NCCc2c[nH]c3ccccc23)cc1,6.1%,u,-33.4%,u,38.8%[0.501 µM]
O=C(/C=C/c1cccc2ccccc12)c1ccncc1,25.1µM*,u,-19.6%,u,u
SMILES,Sfp inh,BAZ2B inh,HP1b binding inh,JMJD2A Tudor,G9a block
CC1(C)Cc2c(c(-c3ccco3)nc3sc4c(NCCCO)ncnc4c23)CO1,7.94µM*,-13.7%,-17.4%,-32.3%,x
Cc1cnc(C(=O)OCC(=O)Nc2ccccc2-c2ccccc2)cn1,x,26.1%,29.5%,-11.7%,-1.5%[12.7 µM]
COc1cc(CNC(C)c2ccccc2)cc(Cl)c1OCC(=O)Nc1ccccc1 (configuration not stated),56.2µM*,-34.8%,44.5%,2.9%,u
Cc1cccc(CCNC(=O)C2CCN(S(=O)(=O)N3CCOCC3)CC2)c1,13.3%,1.3%,-0.6%,-25.7%,15.5%
Oc1ccccc1C=NN=Cc1ccccc1Cl,x,x,47.9%,4.2%,x
Cc1cccc(NC(=O)c2n[nH]c([N+](=O)[O-])c2Br)c1C,18.3%,-24.7%,42.5%,-3.5%,39.8µM*
COc1ccc(-c2cc(C3CCN(Cc4ccc([N+](=O)[O-])cc4)CC3)[nH]n2)cc1,-9.7%,u,u,44.7µM*,44.7µM*
CCCN1CCN(S(=O)(=O)c2ccc(-n3cnnn3)cc2)CC1,1.2%,-19.1%,23.4%,3.5%,50.1µM*
CC(=O)c1cc2c(cc1NC(=O)CCn1cnnn1)OCO2,31.7%,4.3%,41.9%,-1.4%,39.8µM*
Cc1cccc(-n2nc3c(c2NC(=O)C2CC2)CS(=O)(=O)C3)c1C,10.7%,3.7%,34.3%,-13.2%,-8.3%
CC[C@@H]1CCCCc2ccccc2[C@@H](C(=O)C[C@@H](O)CC(C)=O)OC1=O,x,x,48.9%,u,x
Cn1c(SCC(=O)N2CCN(c3ccccc3)CC2)nnc1-c1ccccc1,20.2%,-19.6%,21.2%,-8.3%,50.1µM*
COc1ccc(NC(=O)CCNC(=O)C2CCN(S(=O)(=O)c3ccc(OC)cc3)CC2)cc1,11.9%,-12.2%,23.2%,-18.6%,4.4%
CCSc1nnc(NC(=O)C2Cc3ccccc3CN2C(=O)c2ccco2)s1 (configuration not stated),39.8µM*,u,25.6%,79.4µM*,u
COCCN(CCOC)S(=O)(=O)c1ccc(C(=O)Nc2ccc([N+](=O)[O-])cc2OC)cc1,44.7µM*,-11.4%,37.3%,-17.1%,3.9%
Nn1c(SCC(=O)Nc2ccc(F)cc2)nnc1C1CCCCC1,13.1%,7.7%,42.5%,5.4%,15.3%[2.33 µM]
Cc1ccccc1NC(=S)/C(=C(\[O-])c1cc(C)n(Cc2ccccc2Cl)c1C)[n+]1ccccc1,-5.9%,39.8µM*,u,35.5µM*,50.1µM*
CCOc1cc(/C=N\NC(=O)OC(C)(C)C)ccc1OC(=O)c1ccco1,-4.0%,x,-20.1%,20µM*,-12.9%
CCCNC(=O)CN1CCN(c2cc3ccccc3c(Cl)n2)CC1,7.0%,-1.5%,48.1%,-16.4%,u

# High-throughput results: PubChem, National Center for Advancing Translational Sciences (NCATS)
